# Measurements: the supplement of paper PMC9950053
# Counter-ions that a name gives are not always drawn.
# Tested on: Danio rerio larvae (5 dpf)
# Experiment: startle (activity period 16 minus period 15, 20-s interval sound) minus DMSO control (percentage points); higher = stronger startle response than DMSO larvae
# Settings: 10 µM; exposure time: 3 h pre-incubation + 3 h imaging
# Method: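 Wild-type 5 dpf zebrafish larvae (n=48 per drug, 96-well plates, 28.5 °C) were exposed to Tocris FDA-approved library compounds at 10 µM (0.1% DMSO) for 3 h before and 3 h during imaging. Images were taken every 6 s during visual (moving coloured lines) and acoustic stimuli, and larvae were tracked with the DeepLabCut-based Z-LaP Tracker. Each behavioural measure is the treated-group mean minus the DMSO vehicle control mean (n=844), in percentage points. This mapping covers compounds with 4-character plate codes.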
row,SMILES,startle
1,N[C@@H]1C[C@H]1c1ccccc1 [Tranylcypromine hydrochloride],-9.63
2,COc1cc2c(cc1OC)C1CC(=O)C(CC(C)C)CN1CC2 (stereo unspecified) [Tetrabenazine],-4.98
3,Cc1cccc([C@H](C)c2c[nH]cn2)c1C [Dexmedetomidine hydrochloride],9.98
4,CN1C[C@H](C(=O)N[C@]2(C)O[C@@]3(O)[C@@H]4CCCN4C(=O)[C@H](Cc4ccccc4)N3C2=O)C[C@@H]2c3cccc4[nH]cc(c34)C[C@H]21 [Dihydroergotamine mesylate],6.26
5,C=C1C[C@@H]2[C@H](CC[C@]3(C)C(=O)CC[C@@H]23)[C@@]2(C)C=CC(=O)C=C12 [Exemestane],1.86
6,O=c1[nH]c2ccccc2n1C1CCN(CCCC(c2ccc(F)cc2)c2ccc(F)cc2)CC1 [Pimozide],0.33
7,CC(C)C[C@H]1C(=O)N2CCC[C@H]2[C@]2(O)O[C@](NC(=O)[C@@H]3C=C4c5cccc6[nH]c(Br)c(c56)C[C@H]4N(C)C3)(C(C)C)C(=O)N12 [Bromocriptine mesylate],-8.86
8,CC(O)(CS(=O)(=O)c1ccc(F)cc1)C(=O)Nc1ccc(C#N)c(C(F)(F)F)c1 (stereo unspecified) [Bicalutamide],0.428
9,CCN(C)C(=O)Oc1cccc([C@H](C)N(C)C)c1 [Rivastigmine tartrate],5.22
10,CC[C@@H](C(N)=O)N1CCCC1=O [Levetiracetam],1.63
11,C=CCN1C[C@H](C(=O)N(CCCN(C)C)C(=O)NCC)C[C@@H]2c3cccc4[nH]cc(c34)C[C@H]21 [Cabergoline],-9.97
